# Rab9 promoter act – activates the Rab9 promoter; Potency, µM (titrated, usually from 9.22 µM), inactives show at the highest dose activation, negative = inhibition, hits mostly activators; 2.8% of 320,000 active; Huh7 Rab9 promoter-luciferase reporter, luminescence, 24 h; further: % of control where 0% means no effect; nearly all actives have a fitted effect of over 60% in size
#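 Steps: seed 1500 Huh7 Rab9-luc cells per well, rest 2 h at 37 °C; add compound in DMSO; incubate 24 h; add luciferase reagent, 10 min ambient; read luminescence.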
# SMN2 splice up – increases expression of the SMN2 splice variant; 2.8% of 210,000 active; HEK293 SMN2-luciferase splicing reporter, luminescence, 30-36 h; Potency, µM (highest dose often 46.1 µM), inactives show top-dose activity change, positive = activation, most hits filed as activators; further: % of control where 0% means no effect; nearly all actives have a fitted effect of over 55% in size
#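 HEK293 cells carry an SMN2 […]–luciferase reporter in which exon 7 inclusion puts luciferase in frame. Cells were plated 10-12 h before compound addition, then incubated 30-36 h at 37C. ONE-Glo luminescence was read; sodium butyrate at 4.5 mM final served as control.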
# ELG1 genotox – genotoxicity induction in ELG1-luciferase HEK293T cells; HEK293T ELG1-luciferase reporter, luminescence, 16 h; 1.3% of 330,000 active; Potency, µM (top dose mostly 46 µM), for inactives: top-dose activity change, positive = activation, most hits filed as activators; further: % of control where 0% means no effect; nearly all actives have a fitted effect of over 60% in size
#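 Genotoxicity was scored as increased ELG1-luciferase reporter signal, measured by ONE-Glo luminescence (30 min, room temperature). Compound or vehicle exposure of the HEK293T reporter cells lasted 16 hr at 37°C.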
# FLuc counter – inhibits or activates purified firefly luciferase, miR-21 counter-screen; purified FLuc, Km substrates, luminescence inhibition; Potency, µM (titrated, usually from 57.5 µM), for the others: at the top dose activity change, negative = inhibition, most hits filed as inhibitors; 6.9% of 360,000 active;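 further: plate controls were vehicle for no effect and reference inhibitor for full effect; nearly all actives have a fitted effect of over 55% in size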
# Target sequence (P08659 whole entry, looked up): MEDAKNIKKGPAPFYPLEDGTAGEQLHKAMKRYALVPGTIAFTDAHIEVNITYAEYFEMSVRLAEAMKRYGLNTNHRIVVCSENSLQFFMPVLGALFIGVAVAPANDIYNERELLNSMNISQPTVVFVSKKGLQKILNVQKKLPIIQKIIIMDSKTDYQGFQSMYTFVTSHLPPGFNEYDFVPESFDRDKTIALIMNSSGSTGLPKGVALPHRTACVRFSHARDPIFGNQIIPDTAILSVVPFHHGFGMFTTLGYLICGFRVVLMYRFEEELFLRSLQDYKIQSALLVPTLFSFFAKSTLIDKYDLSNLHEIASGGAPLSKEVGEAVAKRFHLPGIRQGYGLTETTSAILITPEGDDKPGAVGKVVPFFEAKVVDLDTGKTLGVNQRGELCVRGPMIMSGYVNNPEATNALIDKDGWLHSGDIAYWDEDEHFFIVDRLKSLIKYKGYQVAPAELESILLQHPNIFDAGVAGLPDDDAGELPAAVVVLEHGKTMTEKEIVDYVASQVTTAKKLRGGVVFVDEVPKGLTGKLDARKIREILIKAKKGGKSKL
#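 Purified P. pyralis luciferase (10nM final) with 10uM D-luciferin and 10uM ATP (Km levels) in 50mM Tris acetate pH 7.5, 10mM Mg acetate, 0.01% Tween-20, 0.05% BSA; qHTS 6-point titration, ~60 µM downward; luminescence read.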
# NPC1 prom act – activators of NPC1 promoter; 2.4% of 320,000 active; Huh7 NPC1 promoter luciferase reporter, 24 h; Potency, µM (doses to about 9.22 µM), for inactives: at the highest dose activation, usual class: activators; further: % of control where 0% means no effect; nearly all actives have a fitted effect of over 60% in size
#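 NPC1 promoter–luciferase Huh7 cells; 24 h compound; luminescence.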
# * = called active by the depositor; ? = inconclusive; · = no result given; [ ] = another dose, or the depositor's remark. Rows were chosen to be rich in hits. Some 7.4% of all compounds tested hit in one or more screens of this group. The call rests on the fitted dose curve; in most records, active means well fitted curve in the direction sought with a large enough effect; inconclusive means small, poorly fitted or top-dose-only effect, or another doubt; inactive means no such curve, though single readings can be large; an effect the other way counts as inactive or inconclusive. Potency means the concentration at half of the fitted maximal effect.
SMILES,Rab9 promoter act,SMN2 splice up,ELG1 genotox,FLuc counter,NPC1 prom act
COc1ccc(C2=NN(S(=O)(=O)c3ccccc3)C(c3ccccc3)C2)cc1 (stereo unspecified),0%,·,-3%,-2%,0%
O=C(NC(=S)NNC(=O)c1cc2ccccc2cc1O)c1ccco1,0%,-4%,3%,17µM*,13%
Cc1noc(NS(=O)(=O)c2ccc(NC(=O)c3ccc(OC(C)C)cc3)cc2)c1C,1%,·,3%,13µM*,-1%
CCc1ccc2oc(-c3cccc(NC(=O)c4cccnc4)c3)nc2c1,?,16%,-2%,1.3µM*,?
CCN1CCOC(=O)C1CC(=O)Nc1cc(C)cc(C)c1 (stereo unspecified),·,10%,·,-6%,·
CC(OC(=O)CC1CCCCC1)C(=O)Nc1cccc(C#N)c1 (stereo unspecified),-4%,·,-5%,1%,0%
Cc1cc(C)cc(NC(=O)[C@H](NC(=O)[C@@H]2Cc3ccccc3CN2)c2ccccc2)c1,-1%,·,1%,3%,3%
Cc1cc(C(=O)COC(=O)c2ccc(O)cc2O)c(C)n1-c1ccccc1,?,·,?,2.1µM*,?
CCNC(=S)NNC(=O)c1cc(-c2ccc(OC)cc2)nc2ccccc12,?,7.9µM*,?,0.076µM*,?
CC1CCN(c2nc3ccc(C(=O)N4CCN(Cc5ccc6c(c5)OCO6)CC4)cc3s2)CC1,1%,-46%,?,?,3%
COc1ccc(C2=NN3C(=O)c4c(ccc(OC)c4OC)C3C2)cc1 (stereo unspecified),-1%,-17%,-1%,17µM*,1%
C=CCOC(=O)C(=O)/C=C/c1ccc2c(c1)Cc1ccccc1-2,2%,·,7%,11µM*,-1%
CCCCC(=O)Nc1nnc(SCC(=O)Nc2ccc(OC)cc2)s1,0%,·,?,1%,-7%
CCN(CC(=O)Nc1ccc(NC(C)=O)cc1)C(=O)c1ccc2c(c1)S(=O)(=O)N=C1CCCCCN12,-1%,·,-10%,11µM*,0%
CCCc1cc2c(n1Cc1ccc(OC)cc1)C(C)C1CN(C(=O)c3ccccc3)C(C)(C(=O)OC)C21 (stereo unspecified),·,-3%,·,·,·
NS(=O)(=O)c1cccc(NC(=O)c2cccc(-c3ccc(O)cc3)c2)c1,-1%,·,1%,17µM*,1%
Cc1ccc(CCNC(=O)c2sc3ncccc3c2-n2c(C)ccc2C)cc1,·,·,·,-11%,·
O=C(NC(=S)Nc1ccc2cn[nH]c2c1)c1ccccc1,4.5µM*,18µM*,3%,19µM*,3.5µM*
COc1ccc(NC(=O)CSc2nc3nc(C)c(Cc4ccccc4)c(C)n3n2)cc1OC,·,·,·,4%,·
O=C(COC(=O)c1cccs1)NC1CCCCC1,5%,1%,-1%,21µM*,2%
CC(=O)Nc1ccc(S(=O)(=O)NCCC(=O)OCC(=O)c2cccc(Br)c2)cc1,0%,·,0%,6%,-4%
CCCn1nnnc1SCC(=O)c1ccc2c(c1)OCCO2,?,3%,?,12µM*,?
C/C(=N\NC(=O)c1nn(C)c(C)c1Br)c1cccc(NC(=O)c2ccc(F)cc2)c1,?,?,8%,1.9µM*,28%
Cc1cccc(NS(=O)(=O)c2ccc3c(c2)C(C)(C)C(=O)N3C)c1,·,·,·,-3%,·
Cc1ccc(CSCC(=O)Nc2ccc3c(c2)OCO3)cc1,0%,7%,-1%,-16%,11%
SMILES,Rab9 promoter act,SMN2 splice up,ELG1 genotox,FLuc counter,NPC1 prom act
CCOc1ccc(OCC)c(NC(=O)C2CCCN(c3nc(C)cc(C)n3)C2)c1 (stereo unspecified),-1%,-14%,-16%,0%,2%
COC(=O)N/N=C/c1cc(C)n(-c2ccc(F)cc2)c1C,21%,28%,?,24µM*,0%
Oc1c(Cl)cc(Cl)cc1C=Nc1ccc2c(c1)OCCO2,-7%,·,15%,27µM*,0%
O=C(/C=C/c1ccccc1Cl)c1cccnc1,1%,-18%,14%,17µM*,-4%
Cc1ccc2cc3cc(C(=O)N(C)c4ccccc4C)oc3nc2c1,·,16µM*,·,6.7µM*,·
N/C(=N\OC(=O)c1ccco1)c1ccccc1,9%,22µM*,?,6.7µM*,21%
COc1ccc(N2CCN(S(=O)(=O)CCNC(=O)c3ccc(C(F)(F)F)cc3)CC2)cc1,·,·,·,-3%,·
N/C(=N\OC(=O)CCc1ccccc1)c1ccc(Br)cc1,1%,6%,14%,?,-4%
COc1ccc(NC(=O)CSc2nc3ccccc3n2-c2ccccc2)c([N+](=O)[O-])c1,-8%,-14%,0%,-1%,-4%
COc1cccc(Nc2nc(-c3cccnc3)cs2)c1,?,·,?,4.8µM*,?
O=C(COC(=O)Cc1c(F)cccc1Cl)NNC(=O)c1ccccc1,·,·,1%,·,·
COc1ccc(OCCOC(=O)CNC(=O)c2ccc(Cl)cc2Cl)cc1,1%,·,3%,?,-4%
O=C(Cn1c(SCC(=O)Nc2ccc(F)cc2)nc2ccccc21)NCc1ccccc1Cl,·,·,·,2%,·
Cc1c2cn[nH]c(=O)c2c(C)n1-c1ccccc1,4%,·,18%,6µM*,3%
COc1ccc(Cl)cc1C(=O)O/N=C(\N)c1ccc(Cl)cc1,-3%,10%,11%,17µM*,1%
Cc1ccc(C(=O)Nc2ccc3c(c2)OCO3)cc1NC(=O)c1ccco1,?,?,10%,?,18%
O=C(COc1ccccc1F)NC1CC(=O)N(c2ccc3c(c2)OCCO3)C1 (stereo unspecified),·,·,·,4%,·
COc1cc(/C=C/c2cc[n+](C)cc2)ccc1OCC(=O)Nc1ccccc1,1%,·,5%,?,1%
Cc1ccc(-c2nc(N/N=C/c3cccc([N+](=O)[O-])c3)c3ccccc3n2)cc1,-3%,5%,0%,0.54µM*,?
O=S(=O)(Nc1cccc(-c2ccc(N3CCCCC3)nn2)c1)c1cccs1,·,·,·,0.95µM*,·
O=C(c1ccc(NC(=O)C2(c3ccccc3)CCCC2)cc1)N1CCOCC1,-1%,·,-5%,-3%,-1%
Cc1nc(N)nc(N/N=C/c2c(F)cccc2Cl)n1,-2%,·,8%,?,7%
O=C(Oc1ccc(Cl)cc1)c1cc(-c2ccc3c(c2)OCCO3)on1,·,·,·,6µM*,·
CC(C)c1onc(C(=O)Nc2ccc3c(c2)OCO3)c1[N+](=O)[O-],0%,·,?,27µM*,1%
COc1cc(/C=C(\C#N)c2nc3c(s2)CCCC3)ccc1O,?,22µM*,11µM*,6µM*,?
CCOc1cc(/C=N/NC(=O)C(=O)NCc2ccc3c(c2)OCO3)ccc1OCC(=O)N1CCOCC1,-4%,·,2%,0%,-2%
